From PubChem
Rows were chosen to be rich in hits. Some 2.4% of all compounds tested hit in one or more screens of this group.
C diff HTS = C. difficile growth inhibitors, primary screen, HTS | Clostridium difficile clinical isolate growth, OD600, 24 h; hits give low values | growth activity, negative = inhibition, % at 16 µg/mL (by protocol) | 86,000 compounds, 0.25% hits | AID 1259249, 2017;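 active means mean growth activity at or below -80% and every replicate also at or below -80%; inconclusive means mean at or below -80% but some replicate above -80%; inactive means mean growth activity above -80%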
Pf Dd2 growth = P. falciparum Dd2 growth inhibitors, primary screen, SYBR Green fluorescence, single dose replicates; 72 h; hits give low values; activity change, % at 10 µM; 94,000 compounds, 2.3% hits; in the data active means activity change below about -80%; inconclusive means no clear call, values can overlap the other calls
Hits are given with their value; - = inactive; ? = inconclusive; . = no result given.

SMILES	C diff HTS	Pf Dd2 growth
O=C(C[C@@H]1CC[C@H]2[C@@H](COC[C@@H](O)CN2S(=O)(=O)c2ccccc2)O1)N1CCOCC1	-	-
COCC#Cc1cnc2c(c1)C(=O)N([C@H](C)CO)C[C@@H](C)[C@H](CN(C)C(=O)NC1CCCC1)O2	-	-
C[C@@H]1CN([C@H](C)CO)C(=O)c2cc(NC(=O)Nc3ccc(F)cc3)ccc2O[C@@H](C)CCCCO[C@@H]1CN(C)S(=O)(=O)c1ccccc1	-	-82.3
C[C@H](CO)N1C[C@H](C)[C@H](CN(C)C(=O)Cc2ccncc2)Oc2cc(C#CC3CCCC3)ccc2S1(=O)=O	-	-
COc1ccc(NC(=O)N(C)C[C@@H]2Oc3cc(-c4ccc(C)cc4)ccc3S(=O)(=O)N([C@H](C)CO)C[C@H]2C)cc1	-	-89.2
CO[C@@H]1CN(C)C(=O)c2ccc(NC(=O)c3nc4ccccc4s3)cc2OC[C@@H](C)NC[C@@H]1C	.	-
COc1ccc(NC(=O)N(C)C[C@H]2OCCCC[C@@H](C)Oc3ccc(NS(=O)(=O)c4ccccc4)cc3C(=O)N([C@H](C)CO)C[C@@H]2C)cc1	-	-
C[C@H](CO)N1C[C@H](C)[C@H](CN(C)C(=O)CCC(F)(F)F)OCCCC[C@H](C)Oc2ccc(NC(=O)Nc3ccccc3)cc2C1=O	-	-
C[C@@H]1CCCCO[C@@H](CN(C)C(=O)Nc2cccc3ccccc23)[C@H](C)CN([C@H](C)CO)C(=O)c2cc(NC(=O)Nc3ccc(C(F)(F)F)cc3)ccc2O1	-	-
COc1ccc2c3c(n(C)c2c1)[C@H](CO)N(C(=O)C1CCC1)CC31CCN(C)CC1	-	-
C[C@@H]1CN([C@@H](C)CO)C(=O)Cc2cc(NC(=O)CCCCCC(=O)Nc3ccccc3N)ccc2O[C@@H]1CN(C)Cc1ccc(-c2ccccc2)cc1	-	-
CCC(=O)N[C@@H]1CC[C@H](CCNC(=O)Nc2ccc(C(F)(F)F)cc2)O[C@H]1CO	.	-
O=C(NCCCN1CCOCC1)[C@@H]1[C@@H](CO)[C@@H]2Cn3c(cccc3=O)[C@H]1N2C(=O)C1CCCC1	-	-
C[C@H]1CN([C@@H](C)CO)C(=O)c2c(c3ccccc3n2C)-c2ccccc2CO[C@@H]1CN(C)S(=O)(=O)c1ccc(Cl)cc1	.	-84.8
COc1ccc2c3c(n(C)c2c1)[C@H](CO)N(C(=O)C1CCC1)CC31CN(C(=O)Nc2cccc(F)c2)C1	-	-
O=C(Nc1ccccc1)N1CCCCN2[C@H](CO)[C@@H](c3ccc(C#Cc4cccnc4)cc3)[C@H]2C1	-	-
C[C@H](CO)N1C[C@H](C)[C@H](CN(C)Cc2ccccc2)Oc2ccc(NC(=O)CCCCCC(=O)Nc3ccccc3N)cc2CC1=O	-	-
C[C@@H]1CCCCO[C@@H](CN(C)C(=O)Cc2ccccc2)[C@H](C)CN([C@@H](C)CO)C(=O)c2cc(NC(=O)CCCN(C)C)ccc2O1	-	.
CN1c2ccc(Br)cc2[C@@H]2[C@@H](CCN2C(=O)Nc2ccc(F)cc2)[C@@H]1CO	-	-
CCS(=O)(=O)NCC[C@H]1CC[C@H](NC(=O)C2CCCC2)[C@@H](CO)O1	-	-
CC(=O)N(C)C[C@@H]1Oc2cc(-c3cccnc3)ccc2S(=O)(=O)N([C@@H](C)CO)C[C@@H]1C	-	-
COc1ccc(C#Cc2ccc3c(c2)O[C@@H](CN(C)C(=O)Nc2cccc(OC)c2)[C@H](C)CN([C@@H](C)CO)S3(=O)=O)cc1	.	-88
COc1ccc(-c2ccccc2[C@H]2[C@@H](C#N)N(C(=O)C3CCC3)[C@H]2CO)cc1	-	-
COc1ccc2c3c(n(C)c2c1)[C@H](CO)N(Cc1ccccc1)CC31CCN(S(=O)(=O)c2ccc(C)cc2)CC1	-	-84
C[C@H]1CCCCO[C@H](CN(C)Cc2ccc(C(F)(F)F)cc2)[C@@H](C)CN([C@@H](C)CO)C(=O)c2cc(NC(=O)Nc3cccc4ccccc34)ccc2O1	-	-
SMILES	C diff HTS	Pf Dd2 growth
CC(C)CC#Cc1ccc2c(c1)O[C@H](CN(C)C(=O)Cc1ccncc1)[C@@H](C)CN([C@@H](C)CO)S2(=O)=O	-	-
CN(C)C(=O)C[C@H]1CC[C@@H]2[C@H](COC[C@H](O)CN2Cc2nccs2)O1	-	-
C[C@H]1CCCCO[C@@H](CN(C)C(=O)Nc2cccc3ccccc23)[C@@H](C)CN([C@@H](C)CO)C(=O)c2cc(NC(=O)Cc3ccccc3)ccc2O1	-	-92
C[C@@H]1CN([C@@H](C)CO)C(=O)c2c(c3ccccc3n2C)-c2ccccc2CO[C@@H]1CN(C)S(C)(=O)=O	.	-
CC(C)NC(=O)N(C)C[C@H]1Oc2ccc(NC(=O)CCC(F)(F)F)cc2CC(=O)N([C@H](C)CO)C[C@@H]1C	-	-
O=C(C[C@@H]1CC[C@@H]2[C@H](COC[C@H](O)CN2S(=O)(=O)c2ccccc2)O1)NCc1ccc(-c2ccccc2)cc1	-	-
C[C@H]1CN([C@@H](C)CO)C(=O)c2ccccc2-c2ccccc2CO[C@H]1CN(C)S(=O)(=O)c1ccc([N+](=O)[O-])cc1	-	-
C[C@H](CO)N1C[C@H](C)[C@H](CN(C)C(=O)c2ccc(F)cc2)OCc2ccccc2-c2c(n(C)c3ccccc23)C1=O	.	-86
COc1ccc(S(=O)(=O)N(C)C[C@@H]2OCCCC[C@H](C)Oc3ccc(NC(=O)Nc4ccc5c(c4)OCO5)cc3C(=O)N([C@H](C)CO)C[C@@H]2C)cc1	-	-81.1
COc1cc(CN2CC3(CN(S(=O)(=O)c4cccs4)C3)c3c(n(C)c4cc(OC)ccc34)[C@@H]2CO)cc(OC)c1	-87	-
COc1ccc(S(=O)(=O)N(C)C[C@H]2Oc3c(NC(=O)CCCCCC(=O)Nc4ccccc4N)cccc3C(=O)N([C@H](C)CO)C[C@@H]2C)cc1	-	-
COc1ccc(S(=O)(=O)Nc2ccc3c(c2)C(=O)N([C@@H](C)CO)C[C@H](C)[C@@H](CN(C)S(=O)(=O)c2ccc(Cl)cc2)OCCCC[C@@H](C)O3)cc1	-	-
C[C@H]1CN([C@@H](C)CO)C(=O)c2cc(NC(=O)CCC(F)(F)F)ccc2O[C@@H]1CN(C)S(C)(=O)=O	-	-
O=C(C[C@H]1CC[C@@H]2[C@H](COC[C@@H](O)CN2C(=O)Nc2ccc3c(c2)OCO3)O1)N1CCN(c2ccccc2)CC1	-	-87.6
CCCN(C)C[C@@H]1Oc2ncc(C#CC3CC3)cc2C(=O)N([C@@H](C)CO)C[C@@H]1C	-	-
COc1ccc(S(=O)(=O)Nc2ccc3c(c2)C(=O)N([C@@H](C)CO)C[C@@H](C)[C@H](CN(C)S(=O)(=O)c2c(C)noc2C)OCCCC[C@H](C)O3)cc1	-	-
C[C@@H]1CN([C@H](C)CO)C(=O)c2cc(NC(=O)NC3CCCCC3)ccc2O[C@@H](C)CCCCO[C@@H]1CN(C)C(=O)Nc1ccc(F)cc1	-	-88
C[C@@H]1CN([C@@H](C)CO)C(=O)c2cc(NC(=O)C3CCCCC3)ccc2O[C@@H]1CN(C)Cc1ccc(C(=O)Nc2ccccc2N)cc1	-	-89
COc1ccc(S(=O)(=O)N(C)C[C@@H]2OCCCC[C@@H](C)Oc3ccc(NC(=O)Nc4ccc5c(c4)OCO5)cc3C(=O)N([C@H](C)CO)C[C@@H]2C)cc1	-	-84.3
COc1ccccc1CN1C[C@@H](C)[C@@H](OC)CN(C)C(=O)c2ccc(NC(C)=O)cc2OC[C@@H]1C	.	-
CC(C)CC#Cc1ccc2c(c1)O[C@@H](CN(C)C(=O)Cc1ccncc1)[C@H](C)CN([C@@H](C)CO)S2(=O)=O	-	-82.1
COc1ccc2c3c([nH]c2c1)[C@H](CO)N(Cc1nccs1)CC31CCN(Cc2cncnc2)CC1	-	-
